KCNQ2 block – inhibitors of rat KCNQ2 potassium channel; AID 2156; 1.1% of 310,000 active; O88943; CHO-K1 KCNQ2, FluxOR thallium flux, 20 min; stronger effect = lower value; B-score at 10 µM;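 active = fluorescence ratio B-score at most minus 3 library SDs, with starting brightness B-score within 2 library SDs, cut at about -5.5 in these data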
KCNQ2 pot – KCNQ2 (rat) channel potentiation. O88943. B-score at 10 µM. 0.54% of 310,000 active. CHO-K1 KCNQ2, FluxOR thallium flux fluorescence; stronger effect = higher value;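 active = fluorescence ratio B-score at least 3 SD of library B-scores, with initial fluorescence B-score within 3 of them, cut at about 5.3 in these data; same plate scores as AID 2156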;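 also: B-score of peak minus minimum over baseline fluorescence ratio after K+ and Tl+ stimulus; positive B-score means potentiation of KCNQ2 with more thallium influx and brighter signal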
Numbers without * were called inactive. A selection: hits, their analogues and other compounds. The true share with any hit is near 1.6%.

Results for CN(C)Cc1cc2ccccc2c2c1COC2 ?
KCNQ2 block: inactive

Results for Cc1ccc(C(=O)NCCCc2ccccc2)c(Cl)c1 ?
KCNQ2 block: inactive

Results for CCN(C(=O)COC(=O)CNS(=O)(=O)c1ccccc1)c1ccccc1 ?
KCNQ2 block: inactive

What do the screens show for `COc1ccccc1N1CCN(C(=O)c2ccc(COc3cccc4c3OC(C)(C)C4)cc2)CC1`?
KCNQ2 block: inactive

How did CC(C)C[C@@H](C(=O)N[C@@H](C(=O)O)c1ccccc1)N1C(=O)N2CCc3c([nH]c4ccccc34)[C@@]2(C)C1=O do in these assays?
KCNQ2 block: inactive

Results for Cc1oc2c(cc(NS(=O)(=O)c3ccc(C(C)C)cc3)c3ccccc32)c1C(=O)O ?
KCNQ2 block: -5.83*; KCNQ2 pot: -5.83

What do the screens show for `COc1ccc(-c2csc3ncnc(N4CCN(c5cccc(Cl)c5)CC4)c23)cc1`?
KCNQ2 block: -6.07*; KCNQ2 pot: -6.07

How did CC(=O)Nc1ccc(NC(=O)C2CC(=O)N(c3ccccc3Cl)C2)cc1 (stereo not drawn) do in these assays?
KCNQ2 block: inactive; KCNQ2 pot: 20.5*

Results for O=C(NNC1=NC2(CCCC2)Cc2ccccc21)c1ccncc1 ?
KCNQ2 block: inactive

Results for Cc1cccc(NC(=O)c2ccc(NC(C)c3ccccc3)c([N+](=O)[O-])c2)n1 (stereo not drawn) ?
KCNQ2 block: inactive

What do the screens show for `O=C(NC1CCCN(CCc2ccccc2)C1)C1CCCC1` (stereo not drawn)?
KCNQ2 block: -6.77*; KCNQ2 pot: -6.77

Results for CCC[C@@H]1C[C@@]1(CCC)[C@@H](NP(=O)(c1ccccc1)c1ccccc1)c1ccc(C(=O)OC)cc1 ?
KCNQ2 block: inactive

Results for CCCc1nc(SCC(=O)N2CCC(Cc3ccccc3)CC2)c2c(=O)n(C)c(=O)n(C)c2n1 ?
KCNQ2 block: inactive; KCNQ2 pot: 22.9*

What do the screens show for `Cc1ccc(CNC(=O)Nc2ccc(C)cc2)cc1`?
KCNQ2 block: inactive; KCNQ2 pot: 2.51

Results for COC(=O)c1cn(C(=O)c2cc(Br)ccc2Cl)c2ccccc12 ?
KCNQ2 block: -6.07*; KCNQ2 pot: -6.07

How did COc1cccc(C(=O)N2c3cc(C)ccc3OCC2C(C)(C)C)c1 (stereo not drawn) do in these assays?
KCNQ2 block: inactive

How did COc1ccc(-c2nc(SCC(=O)NC3CCCCC3)n[nH]2)cc1 do in these assays?
KCNQ2 block: inactive

What do the screens show for `CCN(CC)S(=O)(=O)c1ccc(C)c(NC(=O)CSc2nc3ccc(C)cc3[nH]2)c1`?
KCNQ2 block: inactive

Results for O=C(NCC(c1ccco1)N1CCc2ccccc2C1)c1c(F)cccc1F (stereo not drawn) ?
KCNQ2 block: inactive; KCNQ2 pot: 0.53

What do the screens show for `CCN(CC)C(=O)/C(=C\c1ccc2c(c1)OCO2)NC(=O)c1ccc(Br)cc1`?
KCNQ2 block: -6.51*; KCNQ2 pot: -6.51

How did O=C1CC(=C(c2ccccc2)c2ccccc2)C(=O)N1CCCN1CCN(c2cccc(Cl)c2)CC1 do in these assays?
KCNQ2 block: inactive

How did Cc1cc(C)c(C#N)c(SCC(=O)c2cc(C)n(CCc3ccccc3)c2C)n1 do in these assays?
KCNQ2 block: -6.44*; KCNQ2 pot: -6.44

How did Cc1ccc2c(c1)cc(CN(CCc1ccccc1)C(=O)N1CCOCC1)c1nnnn12 do in these assays?
KCNQ2 block: inactive

How did CC1=NOC(=O)/C1=C/c1ccc(O)cc1 do in these assays?
KCNQ2 block: inactive; KCNQ2 pot: 1.87

How did O=C(Nc1cccnc1)c1ccccc1Oc1ccccc1 do in these assays?
KCNQ2 block: inactive

How did Clc1cccc2c1Sc1ccccc1CC2N1CCNCC1 (stereo not drawn) do in these assays?
KCNQ2 block: -7.86*; KCNQ2 pot: -7.86

How did O=C(c1cc(C2CC2)on1)N1CCN(c2ccc(F)cc2)CC1 do in these assays?
KCNQ2 block: inactive

How did COC(=O)/C(C#N)=C/c1c(-c2ccccc2)nc2n1CCS2 do in these assays?
KCNQ2 block: inactive

How did C=CCN1C(=O)/C(=C2/Sc3ccc(OC)cc3N2C)SC1=Nc1cccc(O)c1 do in these assays?
KCNQ2 block: inactive; KCNQ2 pot: 0.31

What do the screens show for `c1ccc2cc(OCCOCCOc3ccc4ccccc4c3)ccc2c1`?
KCNQ2 block: inactive

How did COc1cc(CNc2ncc(-c3ccc(Cl)cc3)n2C)cc(OC)c1OC do in these assays?
KCNQ2 block: inactive

Results for O=C(c1nc2ccc(Cl)cn2c1CNCC[C@@H]1C[C@@H]2C=C[C@H]1C2)N1CCCCCCC1 ?
KCNQ2 block: -5.85*; KCNQ2 pot: -5.85

What do the screens show for `C/C(Cn1cnc([N+](=O)[O-])n1)=N\NC(=O)c1ccc(O)cc1O`?
KCNQ2 block: inactive; KCNQ2 pot: 0.11

How did Cc1ccc(NC(=O)C2CCCN2C(=O)OCc2ccccc2)c(O)c1 (stereo not drawn) do in these assays?
KCNQ2 block: inactive
